From the supplement of paper PMC8371130
Structures can show the parent of a compound that is named as a salt.

System: HL-1
Assay: relative cell viability (CellTiter-Glo) vs DMSO control (% of DMSO control); higher = more viable cells
Summary of the method: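 HL-1 mouse atrial cardiomyocytes were plated in 384-well plates at 1000 cells per well together with compounds at 40, 200, 1000 or 5000 nM in 0.01% DMSO. One day later, cells went to a hypoxic workstation (1% O2) for 48 h, then were reoxygenated for 24 h in a normal incubator, or stayed in normoxia for the same time. Cell viability was read by CellTiter-Glo luminescence and normalised to vehicle-treated control cells.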

[1] = oxygen condition: hypoxia 48 h (1% O2) + reoxygenation 24 h, 40 nM
[2] = oxygen condition: hypoxia 48 h (1% O2) + reoxygenation 24 h, 200 nM
[3] = oxygen condition: hypoxia 48 h (1% O2) + reoxygenation 24 h, 1000 nM
[4] = oxygen condition: hypoxia 48 h (1% O2) + reoxygenation 24 h, 5000 nM
[5] = oxygen condition: normoxia 72 h, 40 nM
[6] = oxygen condition: normoxia 72 h, 200 nM
[7] = oxygen condition: normoxia 72 h, 1000 nM
[8] = oxygen condition: normoxia 72 h, 5000 nM

| SMILES | relative cell viability [1] | relative cell viability [2] | relative cell viability [3] | relative cell viability [4] | relative cell viability [5] | relative cell viability [6] | relative cell viability [7] | relative cell viability [8] |
| --- | --- | --- | --- | --- | --- | --- | --- | --- |
| CCN(CC)C(=O)C1(c2ccccc2)CC1CN (stereo not drawn) [Milnacipran HCl] | 107 | 108 | 105 | 118 | 107 | 101 | 106 | 109 |
| CCOC(=O)[C@H](CCc1ccccc1)N[C@H]1CCCN2CCC[C@@H](C(=O)O)N2C1=O [Cilazapril monohydrate] | 97.6 | 97.3 | 94.1 | 113 | 105 | 106 | 98.7 | 115 |
| CC(=O)[C@H]1CC[C@H]2[C@@H]3C=CC4=CC(=O)CC[C@@]4(C)[C@@H]3CC[C@]12C [Dydrogesterone] | 97.1 | 99 | 106 | 105 | 100 | 98.8 | 96.7 | 105 |
| Nc1nc2[nH]cc(CCc3ccc(C(=O)N[C@@H](CCC(=O)O)C(=O)O)cc3)c2c(=O)[nH]1 [Pemetrexed] | 116 | 104 | 85.8 | 74.8 | 104 | 95.5 | 90.8 | 69.6 |
| CC1=C(/C=C/C(C)=C/C=C/C(C)=C/C=C/C=C(C)/C=C/C=C(C)/C=C/C2=C(C)CCCC2(C)C)C(C)(C)CCC1 [Beta Carotene] | 96.9 | 95.3 | 99.9 | 104 | 104 | 92.9 | 104 | 104 |
| C[C@H]1c2cccc(O)c2C(=O)C2=C(O)[C@]3(O)C(=O)C(C(N)=O)=C(O)[C@@H](N(C)C)[C@@H]3[C@@H](O)[C@@H]21 [Doxycycline HCl] | 102 | 104 | 105 | 107 | 105 | 106 | 95.6 | 92.9 |
| CCOC(=O)C1=C(C)NC(C)=C(C(=O)OCC)C1c1ccccc1/C=C/C(=O)OC(C)(C)C [Lacidipine] | 109 | 102 | 100 | 102 | 106 | 104 | 106 | 106 |
| CC(=O)[C@H]1CC[C@H]2[C@@H]3CCC4=CC(=O)CC[C@]4(C)[C@H]3CC[C@]12C [Progesterone] | 109 | 105 | 103 | 116 | 111 | 111 | 111 | 116 |
| CO[C@H]1C[C@@H]2CC[C@@H](C)[C@@](O)(O2)C(=O)C(=O)N2CCCC[C@H]2C(=O)O[C@H]([C@H](C)C[C@@H]2CC[C@@H](OC(=O)C(C)(CO)CO)[C@H](OC)C2)CC(=O)[C@H](C)/C=C(\C)[C@@H](O)[C@@H](OC)C(=O)[C@H](C)C[C@H](C)/C=C/C=C/C=C/1C [Temsirolimus] | 70.7 | 67.6 | 74.2 | 61.7 | 60.2 | 67.5 | 81.1 | 44 |
| Clc1ccc2nsnc2c1NC1=NCCN1 [Tizanidine HCl] | 99.5 | 106 | 106 | 108 | 105 | 106 | 98.5 | 111 |
| CCc1c2c(nc3ccc(OC(=O)N4CCC(N5CCCCC5)CC4)cc13)-c1cc3c(c(=O)n1C2)COC(=O)[C@]3(O)CC [Irinotecan] | 99.9 | 90.1 | 51.8 | 28.7 | 95.2 | 83.4 | 64.9 | 22.8 |
